HPGD block: inhibitors of human 15-hydroxyprostaglandin dehydrogenase (HPGD); hit rate 4.3% among 150,000; Potency, µM, inactives show at the highest dose activity change, negative = inhibition, most hits filed as inhibitors; P15428; purified HPGD, NADH fluorescence kinetic, PGE2 substrate; also: potency is read from the fitted curve at half-maximal effect
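20 nM HPGD preincubated 15 min at room temperature with compound in 50 mM Tris-HCl pH 8, 0.01% Tween 20. Started with 1 mM NAD+ and 30 uM prostaglandin E2; NADH fluorescence (360/450 nm) read 5 times over 30-s intervals, last minus first.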
ALDH1A1 block: ALDH1A1 (human) enzyme inhibition; P00352; hit rate 7.3% among 220,000; Purified ALDH1A1, NADH fluorescence, propionaldehyde substrate; Potency, µM (series often up to 75.3 µM), for the others: top-dose activity, negative = inhibition, actives largely listed as inhibitors;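 also: potency is read from the fitted curve at half-maximal effect; plate controls were no enzyme wells and a reference inhibitor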
Target sequence (P00352 whole entry, looked up): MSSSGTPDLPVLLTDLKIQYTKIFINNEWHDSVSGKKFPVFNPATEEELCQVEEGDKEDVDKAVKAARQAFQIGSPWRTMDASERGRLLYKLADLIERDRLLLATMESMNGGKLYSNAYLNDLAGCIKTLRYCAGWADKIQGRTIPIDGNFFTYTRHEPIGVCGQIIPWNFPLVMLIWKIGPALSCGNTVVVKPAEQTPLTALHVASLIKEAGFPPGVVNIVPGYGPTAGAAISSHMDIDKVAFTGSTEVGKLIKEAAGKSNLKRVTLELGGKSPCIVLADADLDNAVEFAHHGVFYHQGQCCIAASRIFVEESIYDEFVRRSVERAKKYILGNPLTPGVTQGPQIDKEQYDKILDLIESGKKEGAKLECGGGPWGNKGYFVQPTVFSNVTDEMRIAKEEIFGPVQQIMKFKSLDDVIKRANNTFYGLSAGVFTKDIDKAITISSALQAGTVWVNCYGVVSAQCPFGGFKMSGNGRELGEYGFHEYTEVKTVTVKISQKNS
PNC inhibitor: blocks assembly of the perinucleolar compartment | hit rate 3.1% among 140,000 | PC3M PTB-GFP, PNC prevalence imaging, 16 h; active compounds read low | activity change (PNC), negative = inhibition, % at 10 µM | AID 2417;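 active = readout at or below -70, meaning at least 70% loss of cells showing the perinucleolar compartment, a nuclear body marking cancer cells; inconclusive = readout between -30 and a set limit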;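 also: plate controls were DMSO wells for no effect and camptothecin positive control wells for full effect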
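Compounds are pinned in duplicate onto adhered PC3M cells stably expressing GFP-tagged PTB and incubated 16 h at 37 C. Cells are then fixed, nuclei stained with Hoechst, and PNC-positive cells counted.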
Active calls of the source: *; ? = inconclusive; / = not tested or not shown; [ ] = dose if it differs, or a comment. In the library only some 11% were active in any assay of this set; here they are far more common. Unless noted, calls follow the shape of the dose curve; as a rule, active = well fitted inhibition curve with a large enough effect (not every such curve was filed as active); inconclusive = small, poorly fitted or top-dose-only effect, or another doubt; inactive = no such curve, though single readings can be large or run the other way. Unless noted, % is scaled to controls: 0 for no effect and ±100 for the full control effect.

SMILES	HPGD block	ALDH1A1 block	PNC inhibitor
CCn1c(SCC(=O)Nc2nccs2)nnc1-c1cc2cccc(OC)c2o1	-24%	-7%	-8
CCOC(=O)c1sc(-c2ccc(C)cc2)c(C#N)c1C	?	?	-21
COc1ccc(NC(=O)c2cccc(S(=O)(=O)N3CCc4ccccc43)c2)cn1	/	3.2µM*	/
Cn1c(Cc2csc(N)n2)nnc1SCC(=O)NCc1ccccc1	-10%	28µM*	-92*
CC(=O)N1CCN(CCN=CC2=C(O)CC(c3ccco3)CC2=O)CC1 (stereo unspecified)	-17%	5%	?
Cc1sc2nc(CN3CCCCC3)nc(Nc3ccc4c(c3)OCCO4)c2c1C	/	-7%	/
CCOCCCNC(=O)c1ccccc1OC1CCN(S(C)(=O)=O)CC1	/	1%	/
Cc1ccc(N2C(=O)C3C4CC(=O)C(c5ccccc54)C3C2=O)cc1C (stereo unspecified)	-10%	?	41
CC(C)C(c1nnnn1Cc1ccc2c(c1)OCO2)N1CCN(C)CC1 (stereo unspecified)	-10%	0%	-100*
O=C(O)c1cn(-c2ccc(F)c(F)c2)c2c(F)c(F)c(F)c(F)c2c1=O	-4%	?	-16
COc1cccc(C(=O)N2CCN(Cc3ccccc3[N+](=O)[O-])CC2)c1	1%	?	?
CCCn1c(CN2CCN(c3cccc(Cl)c3)CC2)nc2c1c(=O)n(C)c(=O)n2C	-2%	?	15
O=C(Nc1cccc2c1CCCC2)c1ccncc1	-5%	-2%	-17
CCSc1nnc(NC(=O)C(C)Sc2nc3ccccc3[nH]2)s1 (stereo unspecified)	-12%	10%	?
O=C(Cc1cccs1)NC1C(=O)N2C(C(=O)[O-])=C(C[n+]3ccccc3)CSC12 (stereo unspecified)	32µM*	28µM*	/
Cn1cc(C=O)c2ccccc21	/	2.8µM*	/
COCc1ccc(C(=O)NC(C)c2cnn(-c3ccccc3C)c2C)o1 (stereo unspecified)	/	-7%	/
CC1(C)CC(=O)C2=C(C1)Nc1ccccc1N=C2	-12%	1.8µM*	-14
O=C(/C=C/c1ccc(F)cc1)NCCC1=CCCCC1	-20%	-12%	106
COc1cccc2c1CCC1CC(=O)CC[C@@]21C (stereo partly specified)	-13%	?	/
CCOC(=O)C(C(=O)OCC)C(C(=O)OCC)N1CCOCC1 (stereo unspecified)	22µM*	28µM*	21
Cc1nc2ccccc2c(=O)n1/N=C/c1ccc(N(C)C)cc1	-6%	16µM*	-13
CN(CC(=O)N1CCCCCC1)S(=O)(=O)c1ccc(Br)s1	22µM*	?	32
COCCNC(=O)CSc1ncnc2sccc12	18µM*	-3%	-20
CC/C(=C\C1CCCCC1)C(NP(=O)(c1ccccc1)c1ccccc1)c1ccccc1 (stereo unspecified)	-7%	?	-90*
SMILES	HPGD block	ALDH1A1 block	PNC inhibitor
Oc1ccccc1/C=N/n1cnn(Cc2ccccc2Cl)c1=S	?	?	9
Cc1nc([N+](=O)[O-])c(SCC(O)CCl)n1Cc1ccc(Cl)cc1 (stereo unspecified)	/	2%	/
Cc1ccc(O)c(C2=NOC(O)(C(F)(F)C(F)F)C2)c1 (stereo unspecified)	5µM*	9%	?
C[C@@H](C(=O)Nc1nc2ccccc2s1)N1C(=O)C2CC=CCC2C1=O (stereo partly specified)	/	23%	/
COc1ccc(CCNC(=O)CC2SC(=NCc3ccccc3)NC2=O)cc1 (stereo unspecified)	/	32µM*	/
Cc1cccc(C)c1NC(=S)NNc1ncc(C(F)(F)F)cc1Cl	-5%	?	20
COC(=O)C/C=C\[C@H](C)[C@H](CO)NS(=O)(=O)c1ccc(C)cc1	/	0%[13.5 µM]	/
O=C1C2C(c3ccccc3)C=CC(c3ccccc3)C2C(=O)N1C1CCCCC1 (stereo unspecified)	-16%	5%	12
CC(C)c1cc(C(=O)NNC(=S)NCc2ccco2)c(O)c(C(C)C)c1	?	22µM*	18
ClC(=Nc1cccc2ccccc12)N(c1ccccc1)c1ccccc1	-26%	6%[13.5 µM]	/
O=C1CC(c2nc3ccccc3[nH]2)CN1c1ccccc1 (stereo unspecified)	-10%	-3%	29
O=C(Cn1nc(-c2cccc([N+](=O)[O-])c2)c2ccccc2c1=O)NCC1CCCO1 (stereo unspecified)	/	-6%	/
O=C(O)/C=C\C(=O)Nc1ccc2c(c1)-c1ccccc1C2	-13%	-9%[13.5 µM]	/
[O-]/C(=C(\C(=S)Nc1cccc2ccccc12)[n+]1ccccc1)c1ccc2c(c1)OCCO2	?	10µM*	-18
O=C(CSc1nc(-c2ccccc2)cs1)Nc1ccccc1[N+](=O)[O-]	-8%	-7%	-13
C[C@@H](C[C@H](N)C(=O)O)C(=O)O	0%	5%	/
COc1ccccc1NC(C)=O	-7%	-10%	3
CCOC(=O)C(NCCc1ccccc1)(NC(=O)CC)C(F)(F)F (stereo unspecified)	3%	14%	-1
CCOC(=O)C1(CCc2ccccc2)CCN(C(=O)Cc2nonc2C)CC1	/	-4%	/
CCN(CC)CC(=O)N1c2ccccc2Sc2ccc(Cl)cc21	-15%	1%	-100*
CCN(CC)CCCNC(=O)C1c2ccccc2C(=O)N(C)C1c1ccc(OC)cc1 (stereo unspecified)	-13%	6%	-21
Oc1ccc2ccccc2c1/C=N/c1nccs1	-25%	?	37
COCCNC(=O)c1ccc(-c2csc(C)n2)cc1	/	-7%	/
O=C(OC1Cn2c(=O)ccc(=O)n2C1)c1ccccc1	-13%	-7%	-25
CC(/C=C1\N=C(SCc2ccccc2)SC1=O)=C\c1ccccc1	-19%	22µM*	?
SMILES	HPGD block	ALDH1A1 block	PNC inhibitor
O=C(Nc1ccccc1Oc1ccccc1)c1ccccc1F	-15%	-12%	41
COc1ccccc1C1C(C(=O)c2cc3ccccc3o2)=C(O)C(=O)N1CCN1CCOCC1 (stereo unspecified)	-11%	20µM*	21
COc1ccc([C@H]2c3cc(OC)c(OC)cc3C[C@@H](C)[C@@H]2C)cc1OC	-2%	7%	/
CC(C)(C)N1C(=O)[C@H]2[C@@H]3[C@H](O)C=CC(=O)[C@H]3CC[C@H]2C1=O	/	9%[13.5 µM]	/
CSCC(=O)NS(=O)(=O)c1ccc(C)cc1	-1%	-2%	-3
COC(=O)C1=C(C)NC(C)=C(C(=O)OC)C1c1cn(-c2ccccc2)nc1-c1ccco1	?	?	16
Cc1ccc(-n2c(-c3ccncc3)n[nH]c2=S)cc1	/	0%	/
CCOC(=O)C1=C(C)N=C2c3ccccc3C(=O)C2C1c1ccc(Cl)cc1 (stereo unspecified)	-6%	-9%	-30
CC(=O)Oc1ccc2c(c1)CCC1C2CC[C@@]2(C)C1CC(OC(C)=O)C2OC(C)=O (stereo partly specified)	-13%	2%	/
O=C1OC2(c3cc(Br)c(O)c(Br)c3Oc3c2cc(Br)c(O)c3Br)c2c(Cl)c(Cl)c(Cl)c(Cl)c21	13µM*	25µM*	/
CCCN1C[C@H](CSC)C[C@@H]2c3cccc4[nH]cc(c34)C[C@H]21	-5%	6%	-9
CCNC(=O)c1c(N)sc2c1CCCCC2	28µM*	28µM*	-6
C[n+]1ccccc1/C=N/O	-13%	-5%	25
CC(C)CNc1c(N)c(=O)oc2ccccc12	-21%	1%	28
O=S(=O)(c1ccc(NC2CCCc3ccccc32)nc1)N1CCOCC1 (stereo unspecified)	-6%	-1%	-7

Assay outcomes (PubChem)
